# Compound activity from PubChem.
# A selection follows.
# AmpC no deterg: blocks E. coli AmpC beta-lactamase in detergent-free assay; AmpC nitrocefin hydrolysis, absorbance 480 nm, 0.0001% Triton; AID 485341; Potency, µM (doses to about 57.1 µM), for the others: at the top dose activity change, negative = inhibition, hits mostly inhibitors; 0.52% of 330,000 active;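 further: potency means the concentration at half of the fitted maximal effect; plate controls were no compound for no effect and no enzyme for full effect; nearly all actives have a fitted effect of over 20% in size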
# Target sequence (P00811 whole entry, looked up): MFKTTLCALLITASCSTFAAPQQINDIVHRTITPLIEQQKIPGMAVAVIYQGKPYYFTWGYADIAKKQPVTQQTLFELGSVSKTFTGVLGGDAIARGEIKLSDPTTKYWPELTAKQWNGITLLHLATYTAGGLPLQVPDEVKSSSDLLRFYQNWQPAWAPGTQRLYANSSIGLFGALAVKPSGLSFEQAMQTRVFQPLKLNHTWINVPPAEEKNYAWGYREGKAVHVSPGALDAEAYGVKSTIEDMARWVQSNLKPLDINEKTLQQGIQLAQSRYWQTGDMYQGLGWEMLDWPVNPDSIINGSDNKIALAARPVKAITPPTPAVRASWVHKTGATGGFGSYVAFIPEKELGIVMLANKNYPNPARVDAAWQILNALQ
#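 AmpC (5.3 nM in the dispensed reagent) in 20 mM phosphate pH 7.0 with 0.01% (detergent screen) or 0.0001% Triton X-100 was preincubated with compounds for 15 min at room temperature. Nitrocefin was then added from an 800 uM solution, and hydrolysis was followed at 480 nm.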
# Sm TGR block: inhibitors of Schistosoma mansoni thioredoxin glutathione reductase; 3% of 360,000 active; Potency, µM (top dose mostly 114 µM), inactives show top-dose activity change, negative = inhibition, hits mostly inhibitors; Q962Y6; purified TGR, DTNB reduction, TNB absorbance 405 nm; AID 485364; further: potency means the concentration at half of the fitted maximal effect; on the % scale 0 is the no-effect control and ±100 the full control effect; nearly all actives have a fitted effect of over 60% in size
#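 TGR 20 nM + NADPH 100 uM (dispensed conc.), cpd preinc 15 min RT; start with NADPH (500 uM addition) then DTNB (15 mM addition). Kinetic TNB absorbance, 405 nm filter. Four-parameter Hill fit across titration.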
# Pf growth 96h: P. falciparum growth inhibition at 96 hour, primary screen for plastid delayed-death inhibitors; P. falciparum luciferase reporter growth, 96 h; Potency, µM (titrated, usually from 28.7 µM), for inactives: at the highest dose activity change, negative = inhibition, most hits filed as inhibitors; 6.9% of 320,000 active; further: potency means the concentration at half of the fitted maximal effect; on the % scale 0 is the no-effect control and ±100 the full control effect
#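 Infected RBCs, 2% Hct / 0.05% parasitemia final; luciferase-reporter P. falciparum; cpd 96 h, 37 C, 5% CO2; luciferase detection reagent; luminescence.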
# SARS PLpro yeast-1: inhibitors of SARS-CoV papain-like protease in yeast | S. cerevisiae expressing SARS-CoV PLpro, growth rescue | Potency, µM (titrated, usually from 32.9 µM), inactives show top-dose activity, positive = growth rescue, actives largely listed as activators | 0.19% of 330,000 active | AID 485353; calls by dose curve; further: potency means the concentration at half of the fitted maximal effect; 0% is about no effect; nearly all actives have a fitted effect of over 55% in size
# Pf growth 48h: P. falciparum growth inhibition at 48 hours (one generation); P. falciparum luciferase growth in erythrocytes, 48 h; Potency, µM (titrated, usually from 28.7 µM), for the others: at the top dose activity change, negative = inhibition, most hits filed as inhibitors; 5.9% of 310,000 active; AID 504832; further: potency means the concentration at half of the fitted maximal effect; on the % scale 0 is the no-effect control and ±100 the full control effect
#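 Here the parasites carry a stable luciferase gene and grow inside erythrocytes in Albumax-based RPMI medium with compound for one erythrocytic cycle. Activity is scored as loss of luminescent signal.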
# AmpC detergent: blocks E. coli AmpC beta-lactamase in detergent assay. Potency, µM (doses to about 114 µM), for the others: at the highest dose activity change, negative = inhibition, usual class: inhibitors. P00811. AID 485294. AmpC hydrolysis of nitrocefin, absorbance 480 nm, 0.01% Triton. 0.041% of 370,000 active;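 further: potency means the concentration at half of the fitted maximal effect; 0% = no-compound wells and -100% = no-enzyme wells; nearly all actives have a fitted effect of over 25% in size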
#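 20 mM phosphate pH 7.0 + 0.01% (detergent screen) or 0.0001% Triton X-100; 5.3 nM AmpC reagent; cpd preinc 15 min RT; nitrocefin (800 uM stock) to start; A480 q20 s × 4 min; Activity was normalised to no-enzyme and no-compound control wells.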
# SARS PLpro yeast-2: Validates SARS-CoV PLpro inhibitor hits in yeast | shares compounds with SARS PLpro yeast-1 | yeast expressing SARS-CoV PLpro, growth phenotype rescue | calls only | 19% of 1,000 active | AID 652038; call rule not given here
# * hit, by the source's call; i = inactive; ? = inconclusive; . = not tested or not shown; + = active, no number. Unless noted, the call rests on the fitted dose curve; in most records, active means well fitted curve in the direction sought with a large enough effect; inconclusive means small, poorly fitted or top-dose-only effect, or another doubt; inactive means no such curve, though single readings can be large; an effect the other way counts as inactive or inconclusive.
SMILES,AmpC no deterg,Sm TGR block,Pf growth 96h,SARS PLpro yeast-1,Pf growth 48h,AmpC detergent,SARS PLpro yeast-2
O=C(NC1CCCCC1)C(c1ccco1)N(Cc1cccnc1)C(=O)C1COc2ccccc2O1 (centres undefined),30.7%,-6.0%,-29.3%,?,?,4.6%,i
CCOC(=O)c1ccc(-c2ccc(C3Nc4ccccc4C(=O)N3O)o2)cc1 (centres undefined),-51.3%,-24.0%,-89.4%,5.01µM*,?,-1.9%,?
Cc1coc2cc3oc(=O)c(CCC(=O)NCCCN4CCOCC4)c(C)c3cc12,-15.2%,-19.0%,-9.6%,?,2.4%,-8.7%,.
COc1cccc(CC(CC(=O)O)C(=O)Nc2cc(C)ccc2C)c1 (centres undefined),-8.3%,?,33.4%,-2.2%,-8.9%,5.5%,.
CC1CCCC(C)N1NC(=S)Nc1ccc(OC(F)F)cc1 (centres undefined),-26.6%,-24.0%,-22.5%,?,?,?,+
C=CCSc1nnc(CCc2ccccc2)n1N,-5.3%,-1.4%,?,-1.8%,47.9%,-10.8%,.
COc1ccc(C)cc1S(=O)(=O)Nc1ccc(F)cc1,-12.9%,-3.8%,.,?,3.8%,-2.7%,i
Cc1cccn2cc(CCNS(=O)(=O)c3cccc([N+](=O)[O-])c3)nc12,1.6%,-8.1%,21.0%,-2.9%,?,-0.1%,.
Cc1ccc(C)c(NC(=O)CSc2c(C)cnc3c2c(=O)n(C)c(=O)n3C)c1,.,0.8%,.,.,.,3.0%,.
OC1=C(O)c2nc3ccccc3nc21,-6.7%,7.4%,?,3.3%,?,1.1%,.
COc1ccccc1NC(=S)NNC(=O)c1nn(C)c(C)c1Cl,-18.4%,-17.1%,12.6%,7.9%,.,-8.9%,.
C#CCOCCOCCOCCNc1nc(N2CCN(C(=O)[C@H](CCC(=O)O)n3cc(C(N)CC(C)C)nn3)CC2)nc(N2CCN(C(=O)[C@H](Cc3ccc(O)cc3)n3cc(C(N)CC(C)C)nn3)CC2)n1 (some centres undefined),204.2%,-22.0%,?,-1.4%,?,1.1%,.
O=C1/C(=C\c2ccco2)SC(=S)N1c1ccc(O)cc1,?,?,13.0%,.,-21.1%,-13.7%,i
CCCCn1c(N)c(N(CCOC)C(=O)c2oc3ccc(OCC)cc3c2C)c(=O)[nH]c1=O,38.2%,2.2%,?,-3.8%,-7.2%,-10.7%,.
CCOC(=O)c1[nH]c2c(c1Cc1ccccc1OC)C(=O)CC(c1ccc(OCC)cc1)C2 (centres undefined),.,5.3%,.,.,.,5.3%,.
Clc1ccc(CNC23CN4CN(CN(C4)C2)C3)c(Cl)c1,-12.6%,-6.8%,27.0%,?,14.4%,1.0%,i
COc1cccc(CN(C)C(=O)CC2C(=O)NCCN2C2Cc3ccccc3C2)c1 (centres undefined),104.6%,-28.1%,-11.9%,.,0.6%,-5.3%,i
CC1(C)C(=O)C2(CCCCC2)C(=O)OC1c1cccn1-c1ccc([N+](=O)[O-])cc1 (centres undefined),-3.2%,-13.1%,54.6%,?,24.5%,?,?
Cc1cc(OCC(=O)OCC(=O)N(C)c2c(N)n(Cc3ccccc3)c(=O)[nH]c2=O)ccc1Cl,122.0%,7.6%,30.1%,.,1.8%,-5.6%,.
COc1cccc(N(C(=O)c2ccco2)C(C(=O)NC2CCCC2)c2ccc(N3CCOCC3)cc2)c1 (centres undefined),49.3%,-15.0%,18.3%,1.6%,?,-5.5%,.
O=C(CCCOc1ccc(Cl)cc1Cl)N/N=C/c1ccccc1O,-14.7%,-4.5%,?,?,?,-11.1%,i
O=C1CCC(C(=O)N2CCCCO2)CN1Cc1ccc(Cl)cc1 (centres undefined),-6.0%,-2.8%,-3.9%,?,50.2%,?,.
